# GIRK2 act – Activates human GIRK2-containing potassium channels. P48051. HEK293 GIRK2/NPY4 cells, thallium flux fluorescence. 34,000 tested, under 10 active. activation (% efficacy), % for hits at 37.5 µM. AID 1259324;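 active = primary screen hit, no activity in plain HEK293 cells, and in GIRK2-only cells above 5% efficacy rising with concentration; inactive = the rest, including fluorescent compounds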;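 note: efficacy is normalized control-subtracted fluorescence 15 s after thallium addition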
# Target sequence (P48051 whole entry, looked up): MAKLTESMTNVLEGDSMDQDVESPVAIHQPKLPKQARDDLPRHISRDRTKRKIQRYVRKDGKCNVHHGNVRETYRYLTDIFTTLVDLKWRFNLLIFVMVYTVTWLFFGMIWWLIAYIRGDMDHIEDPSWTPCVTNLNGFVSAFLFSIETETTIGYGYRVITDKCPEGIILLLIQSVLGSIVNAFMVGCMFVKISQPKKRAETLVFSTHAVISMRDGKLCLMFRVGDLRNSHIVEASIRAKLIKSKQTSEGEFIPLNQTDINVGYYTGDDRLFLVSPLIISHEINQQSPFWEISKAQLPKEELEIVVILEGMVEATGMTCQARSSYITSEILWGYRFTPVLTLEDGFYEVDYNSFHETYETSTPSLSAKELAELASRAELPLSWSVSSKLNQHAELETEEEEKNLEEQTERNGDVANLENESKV
# AMPAR-TARP mod – modulates AMPAR-stargazin complexes; O88602+P19491; HEK293 GluA2+stargazin, membrane potential dye (FDSS), glutamate EC50; hits were called plate by plate, in both directions; calls only at 30 µM; 40,000 tested, 3.5% active; AID 1259245;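 active = any of four per-well response measures lying three or more SD from its plate-wide compound average, in either direction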
# Calls only; 0 = inactive; - = no result given; + = active, no number. This is one part of a sample in which hits are shown more often than they occur.
SMILES,GIRK2 act,AMPAR-TARP mod
CCCS(=O)(=O)N1CCCc2cc(NS(=O)(=O)c3cc(C)ccc3OCC)ccc21,-,0
O=C(NCCCn1cccc1)c1cc(-c2ccccc2)n[nH]1,0,0
CC(=O)Cn1c(=O)c2c(nc3n(-c4cc(C)ccc4C)c(C)c(C)n23)n(C)c1=O,-,0
CCCNC(=O)CCCCn1c(=O)c2ccccc2n(CC(=O)Nc2ccccc2Cl)c1=O,0,+
Cc1cccc(Cn2c(C3CC(=O)N(c4ccccc4)C3)nc3ccccc32)c1 (configuration not stated),-,0
COC(=O)/C=C1\S/C(=N/Nc2nc(C)cc(C)n2)N(c2ccccc2)C1=O,0,-
O=C(Nc1ccccc1)c1cccc2nc3ccccc3nc12,-,+
CCC(C)c1ccc(OC2OC3COC(c4ccccc4)OC3C(O)C2NC(C)=O)cc1 (configuration not stated),-,0
Cn1nc(NC(=O)C2CCN(S(C)(=O)=O)CC2)c2c1NC(=O)CC2c1cccs1 (configuration not stated),0,0
O=C(NCc1n[nH]c(=O)c2ccccc12)c1ccc(Br)o1,0,0
COc1ccccc1-c1cnn2c(NCCOCCO)cc(C)nc12,0,0
Cn1c(=O)c2c(ncn2Cc2ccccc2)n(C)c1=O,-,0
Cc1cnc2n(c1=O)C(CC(=O)N1CCN(C(=O)c3ccco3)CC1)CS2 (configuration not stated),0,0
CN1CCOc2ccc(NS(=O)(=O)c3ccccc3)cc2C1=O,-,+
CC1CS(=O)(=O)N(c2cccc(C(=O)N3CCN(c4ncccn4)CC3)c2)C1=O (configuration not stated),0,0
CCC/C(O)=C(\C#N)c1nc2ccccc2[nH]1,0,+
CC1=C(C(=O)Nc2cccc(C(F)(F)F)c2)C(c2ccc(C)cc2)C2=C(CCCC2=O)N1 (configuration not stated),-,+
COc1cc([N+](=O)[O-])ccc1NC(=O)c1ccc(=O)n(Cc2cccc(Cl)c2)c1,0,+
Cc1cccc(OCCn2cnc3cc(C)c(C)cc32)c1,-,0
Cn1c(=O)c2c(nc(N3CCOCC3)n2CCSc2nnnn2-c2ccccc2)n(C)c1=O,-,0
CCS(=O)(=O)N1CCCc2cc(NC(=O)Nc3ccc(OC)cc3)ccc21,0,0
COC(=O)CSc1nc(-c2ccc(F)cc2)cc(C(F)(F)F)n1,-,+
COC(=O)c1ccc(C(=O)Nc2sc3c(c2-c2nc4ccccc4s2)CCN(C(C)C)C3)cc1,-,0
O=C(NC1CCCCC1)N(CCc1ccccc1)Cc1ccccn1,0,0
O=C(NCCCc1ccccc1)N1CCN(Cc2nc(-c3ccccc3)cs2)CC1,0,0
SMILES,GIRK2 act,AMPAR-TARP mod
COCCNC(=O)C(=O)c1cn(CC(=O)N2CCOCC2)c2ccccc12,-,0
CCc1cc(=O)[nH]c2cc(NC(=O)Cc3cccc(OC)c3)ccc12,0,-
COc1cccc(C(CNC(=O)C2CCN(S(C)(=O)=O)CC2)N2CCOCC2)c1 (configuration not stated),0,0
CCOc1ccccc1C(=O)Nc1cc(C(=O)N2CCCCCC2)cn(C)c1=O,-,0
O=C(Nc1ccc2ncsc2c1)c1ccc(C(=O)c2ccccc2)cc1,0,0
CN(C)c1ccc(-c2oc3ccccc3c(=O)c2O)cc1,-,+
CC(C)C(=O)N1CCCc2ccc(NC(=O)C(=O)NC3CCCCC3)cc21,0,0
COc1ccc(Nc2nc(C)c([N+](=O)[O-])c(N3CCCC3)n2)c(OC)c1,0,0
COc1cc(NC(=O)CSc2nccn(-c3cccc(F)c3)c2=O)cc(OC)c1,-,0
COc1cccc(OC)c1C(=O)Nc1ccc([N+](=O)[O-])cn1,-,0
CCOC(=O)c1ccc(S(=O)(=O)NCCOc2ccc(-c3ccc(OC)cc3)nn2)cc1,0,0
O=C(CSc1ccc([N+](=O)[O-])cc1[N+](=O)[O-])Nc1cccc(C(F)(F)F)c1,-,+
COc1coc(C(=O)Nc2nc3ccc(Cl)cc3s2)cc1=O,0,+
Cn1c(=O)c2c(ncn2CC(=O)NCc2ccccc2)n(C)c1=O,-,+
Cc1cc(C)c2c(n1)nn1c(NCc3ccccn3)cc(C)nc21,0,0
CC(=O)c1ccc(C(=O)Nc2sc3c(c2-c2nc4ccccc4s2)CCN(C(C)C)C3)cc1,-,0
CCOc1cc(C)c(Cl)cc1S(=O)(=O)N1CCCCC1CC (configuration not stated),-,+
COCCn1c(SCc2ccc(C(F)(F)F)cc2)nnc1-c1cn(C)nc1OC,0,+
Cc1nnsc1C(=O)Nc1ccc2c(c1)N(C(=O)c1ccco1)CC2,0,+
Cc1ccccc1Cn1cc(C(=O)Nc2c(C)cccc2C)ccc1=O,0,+
CCN(CC)CCNC(=O)C(=O)Nc1ccc([N+](=O)[O-])cc1,-,0
COc1cccc(C(=O)Nc2nc3ncccc3cc2-c2ccccc2)c1,0,+
Cn1cc(C(=O)N2CCOCC2)cc(NC(=O)c2cccs2)c1=O,-,0
